# Rows were chosen to be rich in hits. Some 4.6% of all compounds tested hit in one or more screens of this group.
# DAX1 inh-1 = DAX1 (NR0B1) inhibitors, primary screen, cell-based, HEK293, Gal4-DAX1, luciferase luminescence; HEK293 Gal4-DAX1 luciferase reporter; inhibition, % at 6.75 µM; actives 0.99% (n = 340,000);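 active = inhibition above the mean over all tested compounds plus 3 SD, cut at about 4.2% in these data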;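 note: 0% = DAX1-transfected cells with DMSO and 100% = empty-vector control cells with DMSO; inhibition shows as a rise in luminescence from relieved DAX1 repression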
# Target sequence (P51843 207-470 limits assumed): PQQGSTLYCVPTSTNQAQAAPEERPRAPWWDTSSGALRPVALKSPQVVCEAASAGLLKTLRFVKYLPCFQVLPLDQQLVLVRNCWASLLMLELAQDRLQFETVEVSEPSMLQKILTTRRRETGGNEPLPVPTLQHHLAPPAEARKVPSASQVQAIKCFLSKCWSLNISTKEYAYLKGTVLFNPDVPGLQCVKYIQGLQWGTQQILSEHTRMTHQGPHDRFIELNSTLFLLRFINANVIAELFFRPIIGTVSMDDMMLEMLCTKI
# DAX1 inh-2 = DAX1 (NR0B1) inhibitors on StAR promoter, primary screen, cell-based, luminescence, SF-1 (NR5A1), full-length DAX-1; HEK293T StAR-luciferase reporter, SF-1/DAX-1 repression relief; inhibition, % at 6.8 µM; actives 1.1% (n = 370,000); AID 652010, 2013;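 active = inhibition above the mean over all tested compounds plus 3 SD, cut at about 3.6% in these data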;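 note: 0% = DAX-1 cells with DMSO and 100% = cells lacking DAX-1 with DMSO; higher inhibition means more luminescence from relief of DAX-1 repression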
# Wee1 degr inh = Wee1 degradation inhibitors, primary screen, cell-based, HeLa, Wee1K328M-luciferase, luminescence; actives 1.2% (n = 220,000); HeLa Luc-Wee1K328M stability; 100% = proteasome inhibitor MG132 effect; reporter increase, % at 5 µM; Wee1-like protein kinase (Homo sapiens), P30291;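 active = activation above the mean of all tested compounds plus 3 SD, set per screening run, cut at about 8.8% in these data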;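 note: cells exposed to compound for 20 h before luminescence read; 0% = DMSO alone and 100% = MG132 at 30 µM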
# ssDAF-12 act = S. stercoralis DAF-12 nuclear receptor activators, primary screen, cell-based, luminescence, HEK293, GRIP1 co-expression, lit1-tk-luc; Nuclear hormone receptor DAF-12 (Strongyloides stercoralis); HEK293 ssDAF-12/GRIP1 lit1-tk-luc reporter; % of 3 µM dafachronic acid response; activation, % at 6.8 µM; actives 1% (n = 370,000); AID 652126, 2013;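 active = activation above the mean over all tested compounds plus 3 SD, cut at about 0.9% in these data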;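 note: 0% = DMSO-only wells and 100% = 3 µM delta7-dafachronic acid wells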
# hcDAF-12 act = H. contortus DAF-12 nuclear receptor activators, primary screen, cell-based, luminescence, HEK293, lit1-tk-luc reporter | activation, % at 6.8 µM | AID 652067, 2013 | HEK293 hcDAF-12 lit1-tk-luc reporter; 0% DMSO, 100% Δ7-dafachronic acid | actives 1.4% (n = 370,000);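 active = activation above the mean of all tested compounds plus 3 SD, cut at about 5.5% in these data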;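 note: 100% = response to 3 µM Δ7-dafachronic acid high control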
# hgDAF12 agonist = H. glycines DAF-12 receptor agonists, primary screen, cell-based, luminescence, HEK293, GAL4 fusion, UAS-luciferase | HEK293 GAL4-hgDAF12 UAS-luciferase reporter, agonist luminescence; normalized to butyrate control | AID 687014, 2013 | activation, % at 6.8 µM | Nuclear hormone receptor DAF-12 (Heterodera glycines), GAL4 fusion | actives 1.8% (n = 370,000);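 active = activation above a cutoff set at the mean of all screened compounds plus 3 SD, cut at about 10% in these data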;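 note: 0% = DMSO wells and 100% = sodium butyrate wells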
# Numbers without * were called inactive; . = no result shown; ! = not active in a repeat.
SMILES,DAX1 inh-1,DAX1 inh-2,Wee1 degr inh,ssDAF-12 act,hcDAF-12 act,hgDAF12 agonist
C=Cn1ccnc1P(=S)(c1ccc(Cl)cc1)c1nccn1C=C,5.2*,-0.4,1.4,0.5,0.1,0.4
CC1=Nc2ccccc2/C1=C/c1c(O)n(C)c(=O)[nH]c1=O,3.2,0.5,.,0.6,6.4*,1.5
O=c1[nH]c(=S)n(Cc2ccc(F)cc2)c(O)c1/C=N/N1CCCCCC1,-0.9,0.5,-0.3,-0.8,1.0,-0.4
CC/C(=N\Nc1ccccc1)c1c(O)[nH]c(=O)[nH]c1=O,2.0,0.5,-0.4,-1.2,1.1,2.2
COC(=O)Cn1cc(/C=C2\C(=O)NC(=O)N(c3ccccc3)C2=O)c2ccccc21,0.1,-0.2,.,0.5,0.5,-0.1
NCCNc1ccc([N+](=O)[O-])c2cccnc12,6.0*,0.6,2.9,-1.7,2.2,5.9
C[C@]12CCC3C(CC[C@H]4C[C@H](O)CC[C@]34C)C1C[C@@H](CCCCl)[C@@H]2O (stereo partly specified),.,-0.8,.,-1.3,-1.8,-0.4
COc1ccc(OC)c(C(c2c(O)c3ccccc3oc2=O)c2c(C)n(C)n(-c3ccccc3)c2=O)c1 (stereo unspecified),6.6*,-0.1,1.9,-1.3,-1.5,0.1
O=S(=O)(c1ccccc1)N1CN2CCN(C2)C1,0.2,1.0,2.2,-1.2,-0.4,0.1
COc1cc(C2c3cc4c(cc3CC3COC(=O)C32)OCO4)cc(OC)c1O (stereo unspecified),-1.4,4.2*,.,-0.9,-0.6,-4.0
O=C(CN1CCCCC1)c1ccc2c(c1)OCO2,5.6*,-0.2,-1.0,-0.1,0.1,1.1
C[n+]1ccc(-c2ccncc2)cc1,0.7,0.6,1.6,-1.1,-0.8,-0.3
Cc1cc(S(N)(=O)=O)ccc1N=Cc1c(O)n(-c2ccccc2)c(=O)[nH]c1=O,2.9,0.1,-1.8,0.1,1.1,-1.7
Cc1ccc(N2C(=O)NC(=O)/C(=C\c3cn(CC(=O)O)c4ccccc34)C2=O)cc1,2.2,-0.3,.,1.4*,3.6,1.7
COCCOC(=O)C1=C(C)OC(N)=C(C(=O)OC)C12C(=O)Nc1ccccc12 (stereo unspecified),-0.1,0.1,-1.3,0.7,3.0,0.7
COP(=O)(C#Cc1ccccc1)C(O)c1ccc(Br)cc1 (stereo unspecified),1.1,0.2,-1.4,-1.3,-1.1,-0.3
CCOc1ccc(N2C(=O)NC(=O)/C(=C/c3cnc(SC)nc3)C2=O)cc1,0.0,0.2,10.1*,-1.4,-0.2,3.6
Fc1ccccc1N1CCN(Cc2ccc3c(c2)OCO3)CC1,-0.1,0.3,-3.8,-1.2,-2.1,1.2
CNC(=O)O/N=C(\C)Cc1nnn(-c2cc(C)on2)n1,5.1*,-0.2,2.0,-1.3,0.4,1.9
Cc1ccc(OP2(=O)Nc3cc(C)c(C)cc3S2)cc1 (stereo unspecified),1.7,1.1,.,0.9,5.7*,4.3
CNC(=O)c1cccn(Cc2ccc(C(F)(F)F)cc2)c1=O,1.0,-0.7,0.3,2.4*,0.1,-3.6
CC/C(=N\Nc1cccc2ccccc12)c1c(O)[nH]c(=O)[nH]c1=O,-2.5,-0.8,-3.3,1.3*,1.9,1.3
CN(C)C1(CNC(=O)c2ccc(Cl)c(S(=O)(=O)NCc3ccco3)c2)CCCCC1,1.0,0.1,15.3*,-0.8,-2.2,1.9
Cn1cc(P(=S)(c2ccccc2)c2ccccc2)c2ccccc21,.,.,.,-0.7,1.6,-0.5
COC(=O)C1=C(c2ccc(C(C)=O)cc2)C[C@@H]2CC[C@H]1N2C(=O)NC1Cc2ccccc2C1,-0.4,.,.,.,.,.
SMILES,DAX1 inh-1,DAX1 inh-2,Wee1 degr inh,ssDAF-12 act,hcDAF-12 act,hgDAF12 agonist
CCOC(=O)CNC(=O)N1Cc2ccc(Br)cc2-n2nncc2C1,.,0.5,.,-0.4,0.1,1.2
Cc1nn(CC(C)C)c(Cl)c1C(=O)NC1CCC(C)CC1 (stereo unspecified),1.5,4.2*,.,0.7,4.1,6.4
Cc1cc(C)c(-n2c(O)c(/C=N/NC(=O)c3ccncc3)c(=O)[nH]c2=O)c(C)c1,.,1.1,-1.1,-1.3,-0.7,-0.7
CCCCn1c(O)c(C(=O)/C=C/c2c[nH]c3ccccc23)c(=O)[nH]c1=O,0.9,0.3,4.4,-0.9,6.0*,-1.7
Cc1cc(O)c2c(c1)C(=O)[C@@]13C(=C2O)C(=O)[C@H]2C(O)[C@@H]1[C@H]1C(O)[C@@H]3C(=O)C3=C(O)c4c(O)cc(C)cc4C(=O)[C@@]312 (stereo partly specified),.,-5.2,.,-1.4,-2.7,-10.7
Cc1ccc2[nH]c(C)c(CCNCc3cccnc3)c2c1,0.1,0.4,.,1.0*,-1.2,-0.8
O=[N+]([O-])/C=C1\NCCN1Cc1ccc(Cl)nc1,0.9,-0.7,9.6*!,-0.9,-0.7,4.6
CCCCn1nnnc1C(CCSC)N1CCC2(CC1)C(=O)NCN2c1ccccc1 (stereo unspecified),.,-2.0,.,-1.3,-1.6,-2.8
COc1ccc(CN2CCN(c3ccccc3F)CC2)cc1O,4.5*,0.0,0.1,-1.2,-1.1,0.5
CC(=NCc1ccc(F)cc1)c1c(O)n(C)c(=O)n(C)c1=O,0.4,-0.2,-1.2,-1.8,-0.5,-4.3
c1ccc2c3c([nH]c2c1)C1(CCNCC1)NCC3,0.7,0.4,-0.6,0.1,0.0,2.0
C=C1C(=O)OC2CCN3CC=C(COC(=O)C(C)(O)C4(CO4)C1C)C23 (stereo unspecified),.,0.5,.,-0.5,-1.7,-1.9
CC[C@H](OC(C)=O)C(C[C@H](C)N(C)C)(c1ccccc1)c1ccccc1,0.7,-0.2,.,-0.8,0.2,0.6
COc1cc(CN=C(C)c2c(O)n(C)c(=O)n(C)c2=O)cc(OC)c1,1.1,0.1,9.0*,-1.3,-1.1,-0.9
CCOC(=O)C1C2NC(=O)N(Cc3ccccc3)C1(C)Oc1c(OC)cccc12 (stereo unspecified),-0.2,-0.5,-0.1,-1.4,-0.6,-1.5
Cn1cc(C=C2C(=O)NC(=O)NC2=O)c2ccccc21,-0.4,-0.4,.,-0.3,5.3,0.1
